Data as given in PubChem BioAssay (NCI).
This is part of a sample that, as a whole, favours compounds with a hit. Of some 83,000 tested, about 20% had one in any assay.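 Negative percent growth values reflect cell death: -40 means 40% of the cells present at the start died, and -100 means all died.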 A number with no mark means an inactive call. Active and inactive are the calls of the source. How the source made its calls: active means growth percent below 10; inactive means the rest.

Columns and labels:
Assay in all cases: NCI-60 one-dose screen, 48 h (100 = growth as untreated, 0 = no growth, -100 = all killed)
Conditions in all cases: 10 µM
HCT-15 colon = tested on: HCT-15 colon
HT29 colon = tested on: HT29 colon
SNB-75 CNS = tested on: SNB-75 CNS
SNB-19 CNS = tested on: SNB-19 CNS
U251 CNS = tested on: U251 CNS
PC-3 prostate = tested on: PC-3 prostate
SK-MEL-5 melanoma = tested on: SK-MEL-5 melanoma
UACC-62 melanoma = tested on: UACC-62 melanoma
LOX IMVI melanoma = tested on: LOX IMVI melanoma
SK-MEL-28 melanoma = tested on: SK-MEL-28 melanoma
SK-MEL-2 melanoma = tested on: SK-MEL-2 melanoma
EKVX NSCLC = tested on: EKVX NSCLC
SN12C renal = tested on: SN12C renal
UO-31 renal = tested on: UO-31 renal
TK-10 renal = tested on: TK-10 renal
ACHN renal = tested on: ACHN renal
CAKI-1 renal = tested on: CAKI-1 renal
A498 renal = tested on: A498 renal
CCRF-CEM leukemia = tested on: CCRF-CEM leukemia
MOLT-4 leukemia = tested on: MOLT-4 leukemia

Structure (SMILES)	growth (HCT-15 colon)	growth (HT29 colon)	growth (SNB-75 CNS)	growth (SNB-19 CNS)	growth (U251 CNS)	growth (PC-3 prostate)	growth (SK-MEL-5 melanoma)	growth (UACC-62 melanoma)	growth (LOX IMVI melanoma)	growth (SK-MEL-28 melanoma)	growth (SK-MEL-2 melanoma)	growth (EKVX NSCLC)	growth (SN12C renal)	growth (UO-31 renal)	growth (TK-10 renal)	growth (ACHN renal)	growth (CAKI-1 renal)	growth (A498 renal)	growth (CCRF-CEM leukemia)	growth (MOLT-4 leukemia)
C=CCN(CC=C)C(=O)[C@H](CC)[C@@H]1CC[C@@H](C)[C@@H]([C@H](C)[C@@H](O)[C@@H](C)C(=O)[C@H](CC)C2O[C@]3(C=C[C@@H](O)[C@]4(CC[C@@](C)([C@H]5CC[C@](O)(CC)[C@H](C)O5)O4)O3)[C@H](C)C[C@@H]2C)O1 (stereo partly specified)	4.64% (active)	9.13% (active)	-7.45% (active)	14.2%	18.9%	2.56% (active)	-85.2% (active)	14.3%	17%	33.9%	-7.12% (active)	-5.86% (active)	6.36% (active)	-12.6% (active)	16.2%	5.93% (active)	1.41% (active)	-2.03% (active)		
CCC(CC)n1c(C)cc(=O)n1C(CC)CC	106%	111%	95.3%	96%	105%	104%	98.4%	101%	102%	107%	111%	113%	105%	115%	109%	101%	97.6%	116%	107%	103%
O=[N+]([O-])c1ccc2ncccc2c1Cl	13.2%	9.81% (active)	73.9%	62.7%	35.9%	38.5%	89.3%	54.7%	20.9%	76.2%	77.4%	119%	45.6%	30.2%	66.7%	56.2%	32%	100%	12.3%	30%
CCC(=O)OC1CCC2C3CCC(=O)OC3C(C)(CCC(=O)O)CC12C (stereo unspecified)	24.2%	4.42% (active)	-1.91% (active)	62.8%	28.3%	31.4%	-83.5% (active)	45.9%	30.9%	59.8%	12.7%	8.81% (active)	55.5%	47.1%	47%	43.9%	-4.08% (active)	-71.5% (active)	-14.8% (active)	-0.59% (active)
O=C(CCl)Oc1ccc(OC(=O)CCl)cc1	94.1%	99.9%	75.3%	104%	101%	89.4%	82.2%	85%	89.3%	104%	96.1%	90.4%	87.2%	64.1%	113%	75.2%	93.7%	97.4%	13.3%	84.2%
C=C1CCC2(C#N)[C@H]3[C@H](CC[C@@H]2C)[C@@H](C)C[C@@H](CC(C)(C)NC(=O)CN2CCC2=O)[C@H]13 (stereo partly specified)	47.3%	75.6%	57.4%	40.2%	33.6%	17.8%	27.4%	48.5%	54.2%	73.9%	64.4%	52.6%	57.1%	47.3%	81.4%	65.6%	56.4%	92.1%		
CC(=O)Nc1ccc2c(c1)C(=O)c1cccc(C(=O)O)c1-2	107%	115%	91%	101%	108%	99.5%	95.5%	109%	109%	97.9%	115%	107%	109%	111%	116%	105%	94.9%	120%	103%	107%
O=C(N/N=C/c1ccc([N+](=O)[O-])cc1)c1ccccc1Nc1cccc(C(F)(F)F)c1	98.6%	69.8%	87.1%	105%	89.2%	91%	83.1%	90.8%	98.1%	91.7%	80.9%	92.4%	99.5%	78.4%	173%	91%	76.9%	-6.91% (active)	91.9%	109%
C(=N\Nc1ncnc2sc3c(c12)CCNC3)/c1cccc2ccccc12	18.9%	16.8%	62.5%	79.1%	83%	76.9%	97.1%	101%	50.4%	103%	109%	92.7%	82.4%	74.4%	104%	47.9%	92%	98%		
NS(=O)(=O)Oc1ccc2c(ccn2C(=O)C23CC4CC(CC(C4)C2)C3)c1	110%	102%	117%	98.5%	99.2%	103%	95%	98.8%	98.8%	101%	116%	109%	97.8%	80.4%	106%	101%	94.4%	98.1%	99%	101%
Cc1ccc(C(=O)/C=C/c2ccccc2)s1	107%	107%	106%	99.1%	95.8%	111%	99.9%	97.4%	79.1%	114%	102%	82.3%	103%	77.7%	108%	121%	92.4%	90.5%	99.8%	100%
CCCC1(CN2c3ccccc3Sc3ccc(Cl)cc32)CCN(CC)C1 (stereo unspecified)	3.6% (active)	-68% (active)	1.99% (active)	-36.3% (active)	-92% (active)	5.75% (active)	-95.9% (active)	-21.4% (active)	-100% (active)	-67.8% (active)	-3.45% (active)	-12.8% (active)	23.1%	-1.01% (active)	-56.6% (active)	0.109% (active)	-14.2% (active)	8.05% (active)	-11.2% (active)	
OC(CNc1ccnc2cc(Cl)ccc12)CNC1CCCCC1 (stereo unspecified)	75.6%	31.3%	87.4%	100%	63.1%	69.4%	15.3%	61.4%	73%	23.3%	91.8%	88.1%	85.9%	61.2%	96.1%	81.8%	71.2%	59.6%	80.5%	
COc1ccc(/C=C2/SC(=S)NC2=O)c(OC)c1OC	75.6%	98.3%	77.8%	88.2%	83.5%	75.6%	73.8%	68.6%	65.9%	86.9%	87.4%	65.9%	78.7%	42.5%	81.3%	77.4%	64.3%	54.2%	76.8%	
COc1cc2c(cc1OC)C(C(CCCCCC(CCC(C)C)C1NCCc3cc(OC)c(OC)cc31)CCC(C)C)NCC2 (stereo unspecified)	-100% (active)	-95.3% (active)	-99.5% (active)	-47.5% (active)	-99% (active)	-92.3% (active)	-96.4% (active)	-91.5% (active)	-100% (active)	-100% (active)	-91.9% (active)	-74.4% (active)	-85.5% (active)	-96.3% (active)	-97.2% (active)	-100% (active)	-84.7% (active)	-59.6% (active)	-74.3% (active)	2.91% (active)
CCOC(=O)c1cocc1C(=O)O	103%	110%	83.3%	107%	103%	112%	104%	116%	103%	104%	105%	103%	105%	93.3%	118%	111%	107%	112%	74.1%	86.5%
